Source: PubChem BioAssay AID1259422 (The Scripps Research Institute Molecular Screening Center, 2018)
Screen size: about 640,000 compounds; about 9,300 (1.5%) were called active. The sample holds actives, similar compounds and a random draw of the others, so the mix is not that of the screen. Values without a mark were called inactive. Rule as the data show it: active = inhibition above about 32%; inactive = the rest.

Experiment: TEAD-YAP interaction inhibition, primary screen, TEAD-YAP interaction inhibitor project, luminescence, HEK-TIYL cells (AID 1259422);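 also: 0% = median of test compound wells and 100% = reference inhibitor wells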
Details: TEAD-Gal4/YAP UAS-luciferase luminescence, at 9.12 µM, hits give high values

Structure (SMILES)	inhibition
CCOC(=O)C1=CN(Cc2ccc(Cl)cc2)C=C(C(=O)OCC)C1c1cccc(OCc2ccccc2)c1	5.47%
Cc1ccc(/C=N/NC(=O)c2cccc(F)c2)c(O)c1	-36.3%
COc1ccc(N=C2SC(C(=O)Nc3ccc(C)cc3C)CC(=O)N2CCc2ccc(OC)c(OC)c2)cc1 (stereo not given)	9.84%
COc1ccc(OC)c(N/C=C(/C#N)c2nc(-c3ccc(OC)c(OC)c3)cs2)c1	0.19%
O=C(CSc1nc2[nH]ncc2c(=O)n1-c1ccccc1)Nc1ccc(Br)cc1F	8.04%
O=C(CSc1nc2ccccc2c(=O)n1-c1ccc(C(=O)N2CCOCC2)cc1)NCc1ccccc1Cl	5.25%
O=C(O)CC1SC(=Nc2ccccc2)NC1=O (stereo not given)	4.55%
Cc1ccc(NC(=O)CN2CCN(c3cccc(Cl)c3)CC2)cc1	5.46%
COc1ccc2nc3c(nc2c1)C(=O)c1ccccc1C3=O	-19.6%
O=C(Nc1cccc(NC(=O)c2ccc(-c3ccccc3[N+](=O)[O-])o2)c1)c1ccco1	-5.61%
CCOC(=O)c1sc2nc(C)nc(N3CCCCC3)c2c1C	-2.79%
FC(F)(F)c1cccc(N2CCN(CCN3CCOCC3)CC2)c1	-6.06%
O=C(c1ccccc1Cl)N1CCCCC1	2.65%
CCOC(=O)c1cc(-c2nnc(-c3ccccc3)o2)c(C)nc1C	-1.76%
N/C(=N\OC(=O)CCCOc1ccc(Cl)cc1Cl)c1nonc1N	-6.56%
O=C(CC1(O)C(=O)Nc2c(C(F)(F)F)cccc21)c1ccc(Cl)s1 (stereo not given)	-1.56%
O=C(CSc1cccc2cccnc12)N/N=C/c1cccnc1	46.5% (active)
COc1ccc(C2C=C(c3ccc(OC(F)F)cc3)Nc3ncnn32)cc1 (stereo not given)	-77.6%
CCOc1ccc2c(=O)c(-c3ccc4c(c3)OCCCO4)c(C)oc2c1	-7.66%
Cn1cc(-c2nc(Nc3ccc(-n4cnc(N5CCC(O)CC5)n4)cc3)ncc2Br)cn1	85.4% (active)

Structure (SMILES)	inhibition
COc1cc(/C=N/NC(=O)CC(=O)NCC(C)C)ccc1O	8.56%
CCN(CC)C1CCN(C(=O)c2cc(COc3ccc4ncccc4c3)on2)C1 (stereo not given)	14.7%
Cn1c(=O)n(C)c2cc(/C=C3/SC(=Nc4ccc(F)cc4)NC3=O)ccc21	-33.4%
CCOC(=O)C1=C(NC(=S)NC(=O)c2ccccc2)c2ccccc2CC1(CC)CC	51.5% (active)
O=c1oc2ccccc2cc1-c1cn2c(n1)sc1cc(Cl)ccc12	62.5% (active)
O=C(NC1CCN(Cc2ccccc2)CC1)c1ccc(-c2ccccc2)s1	-22.3%
COc1ccccc1Nc1ncnc2c1cnn2-c1ccc(C)cc1	-73%
O=c1cnn(C2OC(CO)C(O)C2O)c(=O)[nH]1 (stereo not given)	74.7% (active)
O=C(N/N=C/c1ccc([N+](=O)[O-])o1)c1ccc(Cl)cc1Cl	44.6% (active)
COc1ccc(C)cc1NC(=O)CN1C(=O)C(C)N(c2ccc(C)cc2)C1=O (stereo not given)	8.14%
Oc1ccc(Cl)cc1C1=Nc2ccccc2N=C(c2cccc(F)c2)C1	-24.4%
Cc1ccccc1-n1c(SCC#N)nc2c(sc(=S)n2-c2ccccc2C)c1=O	-17.8%
O=C(Cn1cnc2ccccc21)N/N=C/c1ccc(Cl)c(Cl)c1	1.91%
Fc1ccc(C2=Nc3ccc(F)cc3C(C3CC3)=NN2)cc1	-2.31%
COc1cc(-c2cnn3c(N4CCOCC4)ccnc23)cc(OC)c1OC	76.6% (active)
CNC(=O)c1cc(F)ccc1Nc1cc(Nc2ccc3[nH]ncc3c2)ncc1C(F)(F)F	27.2%
Cc1nonc1CN(C)C(=O)c1cc(COc2cccc(C(F)(F)F)c2)on1	-10.6%
COc1ccc(/C=C2\C(=O)N(c3ccc(Cl)c(C(=O)O)c3)N=C2C)cc1Br	0.17%
CCc1cccc2sc(N(Cc3ccccn3)C(=O)CSCc3ccccc3)nc12	2.11%
Cn1c(=O)cc(OCC(=O)NCCN2CCOCC2)c2ccccc21	-3.6%

Structure (SMILES)	inhibition
COc1cc(OC)c(OC)cc1CN1CCN(c2ccccc2F)CC1	2.95%
CCOc1ccc(C(=O)O/N=C(\N)c2ccc(OC)cc2)cc1OCC	-6.66%
Cc1cccc2nc(NC(=O)c3ccnn3C)sc12	-7.31%
CCOC(=O)c1ccccc1Nc1nc(-c2ccc(OC)cc2)no1	8.95%
COc1cc(OC)c(OC)cc1/C=N/NC(=O)c1ccccn1	-43.7%
COc1cc(C(=O)N/N=C/c2cccs2)cc(OC)c1OC	61.3% (active)
COc1ccccc1-c1cnnc(N/N=C/c2cccc(OC)c2OCC(=O)O)n1	15%
COc1ccc(-c2c(Nc3cccc(C)c3)c(=O)c2=O)cc1	4.83%
COc1ccccc1N1CCN(C(=O)CSc2nc3ccsc3c(=O)n2CCc2ccccc2)CC1	43.9% (active)
COc1cc(C2C(C(=O)OC3CCCCC3)=C(C)NC3=C2C(=O)CC(c2ccccc2)C3)cc(Cl)c1O (stereo not given)	-1.53%
COC(=O)c1ccc(/C=C2/SC(N)=NC2=O)cc1	16%
CC(C)n1cnc2c(NCc3nc4ccccc4[nH]3)nc(Cl)nc21	61.8% (active)
COC(=O)C(C)n1cnc2sc(-c3ccccc3)cc2c1=O (stereo not given)	-25.2%
CN1CCc2nc(NC(=O)c3ccc(Cl)cc3Cl)sc2C1	-69.8%
OC[C@@H]1CCCN1c1ccnc2c(-c3cccc4ccccc34)cnn12	-40.1%
Cc1cc(C(=O)N(Cc2ccccn2)c2nc3ccccc3s2)on1	69.7% (active)
COc1cccc(Nc2nnc(Cc3ccc(Cl)cc3)c(=O)[nH]2)c1	7.31%
COc1ccc(-c2nc(Nc3cc(OC)c(OC)c(OC)c3)c3[nH]cnc3n2)cc1	54% (active)
CC(=O)Oc1ccc2occ(C(=O)c3cc4ccccc4o3)c2c1	53.6% (active)
COc1ccc(Cl)cc1Nc1nc(N2CCOCC2)c2ccccc2n1	15.6%
